Inconclusive results are not listed. Where a call stands in place of a potency, no number is given. A number with no mark means an inactive call. Activity calls are given as the source filed them. The call rests on the fitted dose curve; in most records, active means well fitted cell-killing curve with a large enough effect in the repeat runs; inconclusive means weak or mixed curves, or effect the other way; inactive means no such curve, though single readings can be large or run the other way.

The assay in a line: qHTS assay to identify small molecule antagonists of the progesterone receptor (PR) signaling pathway - cell viability counter screen (AID 1346798). Further: nearly all actives have a fitted effect of over 50% in size. The settings on record: PR-UAS-bla HEK293T viability, CellTiter-Glo luminescence, 16 h; series mostly up to 92.4 µM. An excerpt:
National Center for Advancing Translational Sciences [NCATS]
NIH Chemical Genomics Center [NCGC]
U.S. Environmental Protection Agency [EPA]
National Institutes of Environmental Health Sciences [NIEHS]
National Toxicology Program [NTP]
U.S. Food and Drug Administration [FDA]
Progesterone receptor (PR), a nuclear hormone receptor, plays an important role in development, metabolic homeostasis and reproduction. It is activated by the steroid hormone progesterone. Endocrine disrupting chemicals (EDCs) and their interactions with steroid hormone receptors like PR causes disruption of normal endocrine function. To identify the compounds that inhibit PR signaling, a PR-UAS-bla GripTite cell line i.e. PR-UAS-bla HEK293T (Invitrogen, Carlsbad, CA, USA) containing a beta-lactamase reporter gene under the control of an UAS response element was used to screen Tox21 10K compound library. The cytotoxicity of the Tox21 compound library against the PR-bla cell line was tested in parallel by measuring the cell viability using CellTiter-Glo assay in the same wells.
Tox21 Assay Protocol Summary:
PR-UAS-bla HEK293T cells were dispensed at 3,000 cells/4 uL of assay medium containing 2% charcoal stripped FBS per well into black wall/clear-bottom 1536-well plates using a Multidrop Combi (ThermoFisher Scientific, Waltham, MA) dispenser. After the assay plates were incubated at a 37C and 5% CO2 for 4 hr, 23 nL of compounds dissolved in DMSO, positive controls or DMSO only was transferred to the assay plate by a Pintool station (Kalypsys, San Diego, CA), followed by addition of 1 uL of R5020 in assay medium using a Flying Reagent Dispenser (FRD, Aurora Discovery, San Diego, CA). The plates were incubated at 37C and 5% CO2 for 16 hr. Then 1 uL of LiveBLAzer B/G FRET substrate was added using a Flying Reagent Dispenser, the plates were incubated at room temperature for 2 hours, and fluorescence intensity was measured by an Envision plate reader (PerkinElmer, Shelton, CT). For cell viability readout that measures cytotoxicity, 4 uL/well of CellTiter-Glo reagent was added into the assay plates using a FRD. After 30 min incubation at room temperature, the luminescence intensity in the plates was measured using a ViewLux (PerkinElmer) plate reader.
For orientation: Quantitative high-throughput screening tests each substance at several concentrations.
For the compound `CC(=O)Nc1ccc(OCC(O)CNC(C)C)cc1` (stereo not given), the Potency result is “inactive”. In the case of `CCCO[Si](OCCC)(OCCC)OCCC`, the Potency result was “inactive”. For the compound `CC(C)C1CCC(O)CC1` (stereo not given), the Potency entry was “inactive”. Same read-out and setting: as for `FB(F)F`, the entry is “inactive”; as for `CC1=CC(=O)[C@H]2C[C@@H]1C2(C)C`, “inactive”. For the compound `OCCc1ccccn1`, the Potency result is “inactive”. As for `C[C@H]1[C@H](NC(=O)/C(=N/OC(C)(C)C(=O)O)c2csc(N)n2)C(=O)N1S(=O)(=O)O` (stereo in doubt), the Potency entry is “inactive”. For `CCN[C@@H]1C[C@H](N)[C@@H](OC2OC(CN)=CCC2N)[C@H](O)[C@H]1O[C@H]1OC[C@](C)(O)[C@H](NC)[C@H]1O` (stereo not given in full), the activity change, negative = cytotoxicity was 4.73% [at 0.348 µM]. For `CO[C@@]1(NC(=O)C(C(=O)O)c2ccc(O)cc2)C(=O)N2C(C(=O)O)=C(CSc3nnnn3C)CO[C@@H]21` (stereo not given in full), the Potency entry was “inactive”. On the same count and under the same terms, as for `CCO[Si](OCC)(OCC)c1ccccc1`, the entry is “inactive”; as for `C[C@@H]1C[C@H]2[C@@H]3C[C@H](F)C4=CC(=O)C(Cl)=C[C@]4(C)[C@@]3(F)[C@@H](O)C[C@]2(C)[C@@]1(O)C(=O)CO`, “inactive”. As for `Cc1cccc(C)c1NC(=O)CC12CCCN1CCC2`, the Potency result is “inactive”. Take `CCC(=O)OCc1ccccc1`: the Potency entry was “inactive”.

As for `CO[C@@]1(NC(=O)CSC[C@@H](N)C(=O)O)C(=O)N2C(C(=O)O)=C(CSc3nnnn3C)CS[C@@H]21`, the Potency result is “inactive”. Regarding `CCCCc1nc(Cl)c(CO)n1Cc1ccc(-c2ccccc2-c2nn[nH]n2)cc1`, the Potency result is “inactive”. On to `CCOc1ccccc1OCC`, for which the Potency entry is “inactive”. As to `COc1cc(C(=O)OC(COCCC(C)C)CN2CCOCC2)cc(OC)c1OC` (stereo not given), the Potency result is “inactive”. In the case of `CCC1C(=O)OCC1Cc1cncn1C` (stereo not given), the Potency result is “inactive”.

For the compound `COc1ccnc(CS(=O)c2nc3cc(OC(F)F)ccc3[nH]2)c1OC` (stereo not given), the Potency entry is “inactive”.

On to `CC(C)(C#N)Nc1nc(Cl)nc(NC2CC2)n1`, for which the Potency result is “inactive”.

In the case of `C=CCCC(=O)O`, the Potency entry was “inactive”. As for `CCOC(=O)OC(C)OC1=C(C(=O)Nc2ccccn2)N(C)S(=O)(=O)c2ccccc21` (stereo not given), the Potency result was “inactive”.

Turning to `Nc1ccn([C@@H]2O[C@H](CO)[C@@H](O)C2(F)F)c(=O)n1`, the Potency result is “inactive”. On the same count and under the same terms, as for `CCC(C(=O)NC(=O)NC(C)=O)c1ccccc1` (stereo not given), the entry is “inactive”; as for `CCCCS(=O)(=O)N[C@@H](Cc1ccc(OCCCCC2CCNCC2)cc1)C(=O)O`, “inactive”. Regarding `CN1[C@@H]2CC[C@H]1CC(OC(=O)C(O)c1ccccc1)C2` (stereo not given in full), the Potency entry was “inactive”. In the case of `NO`, the Potency result is “inactive”. Same read-out and setting: the result for `CCCC[N+](C)(CCCC)CCCC` reads “inactive”; that for `CC(CO)(CO)[N+](=O)[O-]`, “inactive”; that for `CCCCCCCCCCCCCCC(=O)O`, “inactive”. Same read-out and setting: as for `C=CN1CCCCCC1=O`, the entry is “inactive”. With `CC(C)(C)C(=O)c1ccccc1`, the Potency entry is “inactive”.

With `C=C(C)C(=O)OCC1CCCO1` (stereo not given), the Potency result is “inactive”. On to `CCCc1ncc(C[n+]2ccccc2C)c(N)n1`, for which the Potency result is “inactive”. Take `C[N+]12CCC(CC1)C(OC(=O)C(O)(c1ccccc1)c1ccccc1)C2` (stereo not given): the Potency entry is “inactive”. As for `C=C[Si](OC(C)=O)(OC(C)=O)OC(C)=O`, the Potency result is “inactive”. With `Clc1cc(Cl)cc(Cl)c1`, the Potency result is “inactive”.

On to `Cc1cc(C)c(N=Nc2c(O)c(S(=O)(=O)O)cc3cc(S(=O)(=O)O)ccc23)cc1C`, for which the activity change, negative = cytotoxicity was 1.98% [at 8.39 µM]. In the case of `[O-][n+]1cccc(CO)c1`, the Potency result was “inactive”. Turning to `CCCCCCC#CC(=O)OC`, the Potency result is “inactive”.

The values are drawn from PubChem BioAssay (Tox21).
